Some test systems named below: NCI-H23 lung; NCI-H226 lung; NCI-H322M lung; HOP-62 NSCLC; NCI-H460 lung; HOP-92 NSCLC; NCI-H522 lung; A549/ATCC NSCLC; 786-0 renal; COLO 205 colon; DU-145 prostate; MALME-3M melanoma; MDA-MB-231 breast; RXF 393 renal; SF-268 CNS; SF-295 CNS; SF-539 CNS; UACC-257 melanoma; M14 melanoma.
What all share (assay): NCI-60 one-dose screen, 48 h (100 = growth as untreated, 0 = no growth, -100 = all killed)
Settings in all cases: 10 µM unless noted

The panel holds about 83,000 compounds, 20% with a hit somewhere; the sample as a whole holds those more often.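 The endpoint reported here, percent growth, reads 100 for growth as untreated, 0 for no net growth and -100 for all cells dead.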 A number with no mark means an inactive call. Active and inactive are the calls of the source. The calls were made as follows: active = growth percent below 10; inactive = the rest.

Consider `C[C@@H](Nc1ncnc2ccc(-c3cnc(N)nc3)cc12)c1ccc(F)cc1`, for which the growth in the assay with NCI-H23 lung was 85.9%; with NCI-H226 lung it was 89.1%; in the assay on NCI-H322M lung it was 37.8%; with HOP-62 NSCLC, 57.7%; in the assay on NCI-H460 lung, 99.2%; in the assay with HOP-92 NSCLC, 49.6%. Further, the growth with NCI-H522 lung is 66.3%; in the assay with A549/ATCC NSCLC it was 74%; with 786-0 renal, 68.9%; with COLO 205 colon, 112%; in the assay on DU-145 prostate it was 47.9%; in the assay on MALME-3M melanoma it was 85.2%. Moreover, the growth was 59.6% in the assay on MDA-MB-231 breast; 34.7% in the assay on RXF 393 renal; 64.1% in the assay with SF-268 CNS; 81.7% in the assay on SF-295 CNS; 95.3% in the assay on SF-539 CNS; 94.8% in the assay on UACC-257 melanoma. Further, the growth in the assay with M14 melanoma is 82.7%.

Consider `C[C@H]1[C@H](C)CC[C@]2(C(=O)Nc3ccc4ncccc4c3)CC[C@]3(C)C(=CC[C@@H]4[C@@]5(C)CCCNC(C)(C)[C@@H]5CC[C@]43C)[C@H]12`, for which the growth was 51% with NCI-H23 lung; 110% in the assay on NCI-H226 lung; 63.1% in the assay with NCI-H322M lung; 95.2% in the assay with HOP-62 NSCLC; -79.8% (active) in the assay on NCI-H460 lung; 60.2% in the assay with HOP-92 NSCLC. In addition, the growth is 9.94% (active) in the assay with NCI-H522 lung; -92.1% (active) in the assay on A549/ATCC NSCLC; -96.2% (active) with 786-0 renal; -82.7% (active) with COLO 205 colon; -74.1% (active) in the assay on DU-145 prostate; -78.5% (active) in the assay with MALME-3M melanoma. In addition, the growth in the assay on MDA-MB-231 breast is -71.9% (active); in the assay on RXF 393 renal, -84.8% (active); in the assay with SF-268 CNS, -40.4% (active); with SF-295 CNS it was -50.8% (active); with SF-539 CNS it was -72.9% (active); in the assay with UACC-257 melanoma, -86.9% (active). Also, the growth in the assay with M14 melanoma is -92% (active).

Regarding `C[C@H]1[C@H]2[C@H]3CC[C@@H]4[C@@]5(C)CC[C@H](O)C(C)(C)[C@@H]5CC[C@@]4(C)[C@]3(C)CC[C@]23CO[C@]1(C)[C@@H](C(=O)/C=C\c1ccco1)C3`, the growth was 98.5% in the assay with NCI-H23 lung; 99.7% in the assay on NCI-H226 lung; 88.3% in the assay with NCI-H322M lung; 104% in the assay with HOP-62 NSCLC; 109% in the assay with NCI-H460 lung; 65.4% with HOP-92 NSCLC. The growth is 87.8% in the assay on NCI-H522 lung; 104% in the assay with A549/ATCC NSCLC; 104% in the assay on 786-0 renal; -2.3% (active) in the assay on COLO 205 colon; 102% with DU-145 prostate; -11.3% (active) in the assay on MALME-3M melanoma. The growth in the assay on MDA-MB-231 breast was 82.9%; with RXF 393 renal it was 110%; in the assay on SF-268 CNS it was 96.3%; with SF-295 CNS, 110%; with SF-539 CNS, 99.7%; with UACC-257 melanoma, -8.91% (active). The growth in the assay on M14 melanoma is 34.4%.

`COc1ccc(/C=C/c2nc(Nc3ccc(S(=O)(=O)Nc4cc(C)on4)cc3)c3ccccc3n2)cc1`: the growth was 81.3% in the assay on NCI-H23 lung; 65.9% in the assay on NCI-H226 lung; 37.3% in the assay with NCI-H322M lung; 57.7% in the assay on HOP-62 NSCLC; 53.9% in the assay on NCI-H460 lung; 46% in the assay with HOP-92 NSCLC. For the same molecule, the growth with NCI-H522 lung is 63.5%; in the assay on A549/ATCC NSCLC, 39.1%; with 786-0 renal it was 87.9%; with COLO 205 colon, 48.6%; in the assay on DU-145 prostate it was 77.3%; in the assay with MALME-3M melanoma it was 112%. For the same molecule, the growth in the assay on MDA-MB-231 breast was 62.1%; with RXF 393 renal, 113%; with SF-268 CNS, 76.4%; in the assay with SF-295 CNS, 54.6%; with SF-539 CNS, 88.7%; in the assay on UACC-257 melanoma, 77.5%. The growth with M14 melanoma was 39.9%.

Regarding `OCc1cnccc1NCCCCOc1ccc(Oc2ccccc2)cc1`, the growth in the assay with NCI-H23 lung was 46.6%; with NCI-H226 lung it was 70.1%; in the assay on NCI-H322M lung, 94.7%; in the assay with HOP-62 NSCLC it was 72.1%; with NCI-H460 lung, 69.6%; with HOP-92 NSCLC, 43%. Moreover, the growth is 62.9% with NCI-H522 lung; 78.3% in the assay with A549/ATCC NSCLC; 56.8% in the assay with 786-0 renal; -10.4% (active) in the assay on COLO 205 colon; 80.2% in the assay on DU-145 prostate; 58% with MALME-3M melanoma. For the same molecule, the growth is 62.6% in the assay with MDA-MB-231 breast; 66.1% in the assay on RXF 393 renal; 80.9% in the assay with SF-268 CNS; 51.5% in the assay on SF-295 CNS; 67.3% in the assay on SF-539 CNS; 54.5% with UACC-257 melanoma. Further, in the assay on M14 melanoma, the growth is 53.6%.

With `Cc1cc(Cl)nc(N(CCNc2ccnc3cc(Cl)ccc23)Cc2ccccn2)n1`, the growth in the assay with NCI-H23 lung was 56.2%; in the assay with NCI-H226 lung, 79.5%; in the assay on NCI-H322M lung, 63.6%; with HOP-62 NSCLC it was 72.5%; in the assay with NCI-H460 lung, 50.9%; with HOP-92 NSCLC, 38%. Besides, the growth in the assay on NCI-H522 lung is 54.1%; in the assay on A549/ATCC NSCLC it was 63.3%; with 786-0 renal it was 38.7%; in the assay with COLO 205 colon it was 57.5%; in the assay on DU-145 prostate, 73%; in the assay with MALME-3M melanoma, 100%. The growth was 57.2% in the assay with MDA-MB-231 breast; 59.1% in the assay with RXF 393 renal; 83.4% in the assay with SF-268 CNS; 80.4% with SF-295 CNS; 6.88% (active) in the assay with SF-539 CNS; 68.1% in the assay on UACC-257 melanoma. Moreover, the growth with M14 melanoma was 62.5%.

On to `CCOC(=O)CC1CSC(N/N=C/c2ccc(-n3cccn3)cc2)=N1` (configuration not stated), for which the growth in the assay on NCI-H23 lung was 101%; with NCI-H226 lung it was 95%; in the assay on NCI-H322M lung it was 104%; in the assay on HOP-62 NSCLC, 105%; in the assay on NCI-H460 lung, 107%; with HOP-92 NSCLC, 99.3%. The growth was 99.1% with NCI-H522 lung; 93.1% in the assay on A549/ATCC NSCLC; 108% in the assay with 786-0 renal; 126% with COLO 205 colon; 108% with DU-145 prostate; 113% in the assay with MALME-3M melanoma. The growth in the assay with MDA-MB-231 breast is 101%; with RXF 393 renal it was 105%; in the assay with SF-268 CNS, 103%; in the assay on SF-295 CNS, 107%; in the assay on SF-539 CNS, 107%; in the assay on UACC-257 melanoma, 96.2%. Further, in the assay with M14 melanoma, the growth was 107%.

Take `CN1[C@@H]2CC[C@H]1/C(=C\c1ccccc1)C(=O)/C2=C/c1ccccc1`: the growth with NCI-H23 lung is 29.7%; in the assay with NCI-H226 lung, 45.8%; in the assay on NCI-H322M lung, 51.2%; in the assay on HOP-62 NSCLC, 95.8%; in the assay on NCI-H460 lung, 13.8%; in the assay with HOP-92 NSCLC, 84.3%. Moreover, the growth with NCI-H522 lung was 48.2%; with A549/ATCC NSCLC, 45.3%; in the assay with 786-0 renal it was 45.3%; in the assay on COLO 205 colon, 12.9%; in the assay with DU-145 prostate it was 14.1%; in the assay on MALME-3M melanoma, 72.8%. In addition, the growth in the assay with MDA-MB-231 breast was 47.6%; in the assay on RXF 393 renal it was 43.4%; in the assay with SF-268 CNS, 38.3%; in the assay on SF-295 CNS it was 32.8%; in the assay on SF-539 CNS, 43.1%; with UACC-257 melanoma, 42.8%. Besides, in the assay with M14 melanoma, the growth is 43.4%.

For the origin of these results see PubChem BioAssay (NCI).
